# In the library only some 21% were active in any assay of this set; here they are far more common.
# Pf growth 96h: P. falciparum growth inhibition at 96 hours; Potency, µM (series often up to 28.7 µM), hits mostly inhibitors; actives 6.9% (n = 320,000); P. falciparum luciferase reporter growth, 96 h; active = well fitted inhibition curve with a large enough effect; inconclusive = small, poorly fitted or top-dose-only effect, or another doubt; inactive = no such curve, though single readings can be large or run the other way
#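 96 h incubation, 37 C, 5% CO2, of luciferase-reporter P. falciparum-infected RBCs (2% hematocrit, 0.05% parasitemia final) with test compounds; endpoint luminescence.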
# NS1 function inh: inhibitors of influenza NS1 protein function | AID 2326 | actives 0.4% (n = 270,000) | Potency, µM (highest dose often 46.1 µM); note: actives are rising curves; nearly all actives have a fitted effect of over 50% in size
#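 In this qHTS, NS1 from influenza A is expressed in budding yeast, where it slows growth. Cells are switched from glucose to 2% galactose medium (pH 6.0, -URA), treated with compound, and growth recovery is read at OD600.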
# SARS PLP yeast: inhibitors of SARS-CoV papain-like protease in yeast; Potency, µM (highest dose often 32.9 µM), usual class: activators; AID 485353; actives 0.19% (n = 330,000); S. cerevisiae expressing SARS-CoV PLpro, growth rescue; note: nearly all actives have a fitted effect of over 55% in size
# Cycloheximide cs: affects cycloheximide protein synthesis inhibition readout, counter-screen | actives 12% (n = 300,000) | cell reporter, cycloheximide protein synthesis inhibition counterscreen | max response, %; in the data active = max response mostly above about 13%, no sharp cut-off; inactive = mostly below about 14%; note: read at 38.3 µM for the half of the compounds with a filed dose
# Pf growth 48h: inhibits P. falciparum growth in the first generation, 48 h | P. falciparum luciferase growth in erythrocytes, 48 h | Potency, µM (titrated, usually from 28.7 µM), hits mostly inhibitors | actives 5.9% (n = 310,000) | AID 504832; active = well fitted inhibition curve with a large enough effect; inconclusive = small, poorly fitted or top-dose-only effect, or another doubt; inactive = no such curve, though single readings can be large or run the other way
#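 Luciferase-expressing P. falciparum in infected erythrocytes (2% hematocrit, 0.1% parasitemia final) in RPMI 1640/0.5% Albumax were exposed to compound for 48 hours at 37 C, 5% CO2; growth read as luminescence.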
# Shiga inhibitor: blocks Shiga toxin action in Vero cells; Vero cells, Shiga toxin protein synthesis inhibition reporter; inhibition, % at 38.7 µM; actives 9.2% (n = 290,000); in the data active = inhibition mostly above about 28%, no sharp cut-off; inactive = mostly below about 43%
# Numbers stand for hits; – = inactive; ? = inconclusive; · = no result shown; [ ] = dose if it differs, or a comment. Unless noted, calls come from the whole dose curve.
SMILES,Pf growth 96h,NS1 function inh,SARS PLP yeast,Cycloheximide cs,Pf growth 48h,Shiga inhibitor
COc1ccc(Cl)cc1NC(=O)c1cc(-c2ccccc2O)n[nH]1,10.4µM,?,–,–,10.4µM,–
N/C(=N\OC(=O)COc1ccc2ccccc2c1)c1cccnc1,–,–,–,24.3,–,52.5
Cc1ccccc1NC(=S)Nn1cnnc1,–,–,–,–,–,–
CCOC(=O)C1CCN(S(=O)(=O)CCNC(=O)c2cccc(OC)c2)CC1,–,·,–,·,–,·
COc1ccc(CN(CC2CCCO2)C(=O)c2cc3sccc3n2C)c(OC)c1 (stereo not drawn),–,–,–,–,?,–
CCOC(=O)/C(C#N)=C/c1cc(C)n(-c2ccccc2)c1C,–,–,–,50,·,111
CCn1nnc(NC(=O)C(c2ccccc2)c2ccccc2)n1,?,–,–,–,–,–
O=C(O)c1nn(CCSc2ccccc2F)c(=O)c2ccccc12,–,–,–,22.6,–,–
O=C(CSc1nc2cc(Cl)ccc2c(=O)n1Cc1ccco1)Nc1ccc(S(=O)(=O)N2CCOCC2)cc1,10.4µM,?,–,–,?,–
O=C1CC(NCc2ccncc2)C(=O)N1c1ccc(Cl)cc1 (stereo not drawn),–,–,–,–,–,–
Cc1cc(C)c2nc(-n3nc(C)cc3N)cc(C)c2c1,–,–,–,26,–,108
CCCCn1c(N)c(C(=O)NCCN2CCOCC2)c2nc3ccccc3nc21,–,–,–,–,?,–
S=C(NCCC1=CCCCC1)Nc1ccc(Cl)cc1,?,–,–,44,–,63
CCSc1nc2c(sc3ccccc32)c(=O)n1C(C)C,13.1µM,–,–,–,·,–
Cc1ccc2nc(SCn3nnc4ccccc4c3=O)[nH]c2c1,–,–,–,65.2,–,98.3
O=C(c1ccc(COc2ccc(F)cc2)o1)n1cccn1,–,–,–,–,–,–
Cc1ccc(CN2CC34C=CC(O3)C(C(=O)NCc3ccco3)C4C2=O)cc1 (stereo not drawn),–,?,–,–,–,–
O=C(CNC(=O)c1cccc(OC(F)F)c1)OCC(=O)c1ccccc1,–,·,–,–,–,–
O=C(Nc1ccc(NS(=O)(=O)c2ccc([N+](=O)[O-])cc2)cc1)c1ccco1,?,–,–,–,?,–
CC(Cc1ccccc1)NC(=O)C(c1ccc(N)cc1)c1ccc(N)cc1 (stereo not drawn),–,–,–,–,?,–
O=C(NC(=S)Nc1ccccc1Cl)c1cncc(Br)c1,11.7µM,–,–,–,–,–
Cc1ccc(NC(=O)C2C3C=CC(O3)C2C(=O)O)c(C)c1 (stereo not drawn),–,–,–,–,–,–
CN(C)c1ccc(/C=C2\SC(=O)N(CC(O)Cn3c4ccccc4c4ccccc43)C2=O)cc1 (stereo not drawn),–,–,–,–,?,–
Cc1ccc(C(=O)NCCc2c[nH]c3ccccc23)c(C)c1,–,–,–,79,–,87
CC(=O)O[C@]1(C(C)=O)CC[C@H]2[C@@H]3C[C@H](C)C4=CC(=O)CC[C@]4(C)[C@H]3CC[C@@]21C,11.7µM,–,–,–,13.1µM,–
SMILES,Pf growth 96h,NS1 function inh,SARS PLP yeast,Cycloheximide cs,Pf growth 48h,Shiga inhibitor
Nc1c(C(=O)NCc2ccco2)c2nc3ccccc3nc2n1CCc1ccccc1,–,–,–,–,?,–
COc1ccc(N2C(=O)CSC2c2ccc([N+](=O)[O-])cc2)cc1 (stereo not drawn),5.2µM,–,–,–,·,–
O=S(=O)(Nc1ccc2c(c1)nc1n2CCN(Cc2ccccc2)C1)c1ccc(Cl)cc1,–,–,–,–,9.3µM,–
CCCCc1cc(=O)oc2cc(OCC(=O)Nc3cccnc3)c(Cl)cc12,–,–,–,–,–,–
O=C(Cc1ccccc1)NC(C(=O)O)C(O)c1ccc([N+](=O)[O-])cc1 (stereo not drawn),10.4µM,–,–,–,–,–
CCCC1(c2ccccc2)NC(=O)N(CC(=O)Nc2cc(S(=O)(=O)N3CCOCC3)ccc2Cl)C1=O (stereo not drawn),13.1µM,·,–,–,–,–
O=C(C1COc2ccccc2O1)N1CCc2ccccc2C1 (stereo not drawn),?,–,–,28.6,–,59.7
CC(Cc1ccccc1)NC(=O)/C=C/c1ccc([N+](=O)[O-])cc1 (stereo not drawn),–,–,–,–,–,–
Cc1ccc(-c2csc(N3CCN(CCCn4c(-c5ccncc5)nc5ccccc54)CC3)n2)cc1,2.62µM,–,–,–,?,–
CCOc1ccc(S(=O)(=O)N2CCOCC2)cc1NC(=O)CN1C(=O)NC(C)(c2ccc(C)cc2)C1=O (stereo not drawn),?,·,–,·,10.4µM,·
CC(=O)N1CCN(c2ccc(Oc3ncnc4sccc34)cc2)CC1,?,–,–,–,·,–
O=c1[nH]c(NCc2ccccc2)nc2c1CCC2,14.7µM,–,–,–,–,–
Cc1cnc(NC(=O)c2cc3c(s2)CCCC3)s1,–,–,–,40.4,·,60.6
O=c1c2ccccc2nnn1CSc1nnc(-c2cccnc2)n1-c1ccccc1F,–,–,–,–,?,–
CC(=O)/C(=C/N(C)C)C(=O)Nc1ccc(Cl)cc1Cl,–,–,–,–,–,–
C1=C(c2c[nH]c3ccccc23)CCNC1,–,–,–,–,9.28µM,–
COc1cc(O)oc1C=Nc1ccc(Cl)cc1,–,–,–,–,–,–
CCOc1ccc(OCCC(=O)OCC(=O)NC(C)c2ccccc2)cc1 (stereo not drawn),–,·,–,·,–,·
O=C(Nc1nc2cc3c(cc2s1)OCO3)C1CC1,–,–,–,24,–,81
Cc1cccc(OCC(=O)O/N=C(\N)c2ccncc2)c1,?,–,–,19.7,–,59.3
Cn1ccnc1SCC(=O)Nc1ccc(Oc2ccccc2)cc1,–,–,–,24.4,–,–
O=C(NCCc1c[nH]c2ccccc12)c1ccc(-n2cnnn2)cc1,–,–,–,–,?,–
CS(=O)(=O)c1cnc2c(-c3ccsc3)cnn2c1N,–,–,–,38,–,66
O=C(N/N=C/c1ccsc1)c1ccc2ccccc2n1,–,–,–,41,–,74
O=C(NCc1ccncc1)Nc1ccc(F)cc1,·,–,–,–,–,–
N/C(=N\OC(=O)COc1ccc2ccccc2c1)c1ccncc1,–,–,–,30.5,–,34.4
COc1ccc(C(=O)Nc2ccc(C(F)(F)F)n(C)c2=O)cc1,–,–,–,19,–,58
O=C(NCc1ccc(Cl)cc1)Nc1ccc(F)cc1,?,–,–,49,–,–

# Screening data deposited in PubChem BioAssay by National Center for Advancing Translational Sciences (NCATS).
